Among the targets are RELARELA (p65 homodimer) (Homo sapiens, UniProt Q04206 1-307); p50p50 homodimer (Homo sapiens, UniProt P19838 7-356); RELB subunit;p50 subunit (Homo sapiens;Homo sapiens, UniProt Q01201;P19838 120-401;7-356).
Common to all, as to test: protein binding microarray; high values mean tight binding
What all share (conditions): dsDNA, one strand shown

A further experiment concerns the target T1, p52p52 homodimer (Homo sapiens, UniProt Q00653 4-332).
T1 sequence: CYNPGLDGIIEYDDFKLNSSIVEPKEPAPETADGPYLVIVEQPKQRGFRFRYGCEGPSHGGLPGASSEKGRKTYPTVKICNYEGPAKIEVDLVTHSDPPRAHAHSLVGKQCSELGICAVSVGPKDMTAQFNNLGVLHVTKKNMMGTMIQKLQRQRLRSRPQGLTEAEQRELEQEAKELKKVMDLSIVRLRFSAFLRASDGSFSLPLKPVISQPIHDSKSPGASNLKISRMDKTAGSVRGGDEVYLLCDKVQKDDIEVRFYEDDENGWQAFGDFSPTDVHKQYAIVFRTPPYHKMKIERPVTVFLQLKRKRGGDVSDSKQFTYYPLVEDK

In experiment [1] the target is RELA (p65) subunit of heterodimer;p50 subunit (Homo sapiens;Homo sapiens, UniProt Q04206;P19838 1-307;7-356).
Experiment [2] addresses RELA (p65) subunit of heterodimer;p52 subunit (Homo sapiens;Homo sapiens, UniProt Q04206;Q00653 1-307;4-332).
A further experiment has as its target T2, RELB subunit;p52 subunit (Homo sapiens;Homo sapiens, UniProt Q01201;Q00653 120-401;4-332).
T2 sequence 1: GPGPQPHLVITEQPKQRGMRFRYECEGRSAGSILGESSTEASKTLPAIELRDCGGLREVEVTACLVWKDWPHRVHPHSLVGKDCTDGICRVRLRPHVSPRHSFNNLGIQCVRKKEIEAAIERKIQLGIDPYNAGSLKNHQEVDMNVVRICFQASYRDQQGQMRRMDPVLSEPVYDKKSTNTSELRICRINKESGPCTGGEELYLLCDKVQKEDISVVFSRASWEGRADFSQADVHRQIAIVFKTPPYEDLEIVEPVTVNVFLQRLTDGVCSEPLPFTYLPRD
T2 sequence 2: T1 sequence

Experiment [3] addresses C-Rel subunit;p50 subunit (Homo sapiens;Homo sapiens, UniProt Q04864;P19838 1-285;7-356).
The target of experiment [4] is T3, C-Rel subunit;p52 subunit (Homo sapiens;Homo sapiens, UniProt Q04864;Q00653 1-285;4-332).
T3 sequence 1: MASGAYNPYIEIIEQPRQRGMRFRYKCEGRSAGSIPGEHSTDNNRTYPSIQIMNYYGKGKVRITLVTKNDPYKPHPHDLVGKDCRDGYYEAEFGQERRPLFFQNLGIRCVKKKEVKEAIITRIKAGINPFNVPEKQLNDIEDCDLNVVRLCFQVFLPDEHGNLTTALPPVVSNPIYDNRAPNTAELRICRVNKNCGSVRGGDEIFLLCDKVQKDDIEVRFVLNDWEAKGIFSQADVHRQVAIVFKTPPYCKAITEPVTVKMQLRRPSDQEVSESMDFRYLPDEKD
T3 sequence 2: T1 sequence

p50p50 homodimer, sequence (P19838 7-356): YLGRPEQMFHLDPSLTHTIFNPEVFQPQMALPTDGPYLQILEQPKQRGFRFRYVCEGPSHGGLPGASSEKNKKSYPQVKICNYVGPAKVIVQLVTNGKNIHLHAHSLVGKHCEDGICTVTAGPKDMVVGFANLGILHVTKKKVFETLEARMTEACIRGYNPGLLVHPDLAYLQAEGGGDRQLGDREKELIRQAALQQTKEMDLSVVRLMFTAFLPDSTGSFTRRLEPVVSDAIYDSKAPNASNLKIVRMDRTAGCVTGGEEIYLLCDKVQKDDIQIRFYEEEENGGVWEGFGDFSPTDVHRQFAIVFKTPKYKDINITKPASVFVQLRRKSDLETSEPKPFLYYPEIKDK
RELARELA (p65 homodimer), sequence (Q04206 1-307): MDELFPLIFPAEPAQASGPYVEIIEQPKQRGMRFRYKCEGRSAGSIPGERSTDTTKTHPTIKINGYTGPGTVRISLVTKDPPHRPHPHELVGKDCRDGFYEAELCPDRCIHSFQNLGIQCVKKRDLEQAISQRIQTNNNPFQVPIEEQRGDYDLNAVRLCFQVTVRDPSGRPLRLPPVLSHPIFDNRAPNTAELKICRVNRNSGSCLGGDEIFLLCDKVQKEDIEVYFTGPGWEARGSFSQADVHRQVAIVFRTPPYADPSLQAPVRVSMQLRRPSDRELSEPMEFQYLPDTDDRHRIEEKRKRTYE
RELA (p65) subunit of heterodimer;p50 subunit, sequence (Q04206 1-307, chain 1 of 2): as the sequence (Q04206 1-307) above
RELA (p65) subunit of heterodimer;p50 subunit, sequence (P19838 7-356, chain 2 of 2): as the sequence (P19838 7-356) above

Turning to CAAATAGCCCC, the binding signal in the experiment with RELARELA (p65 homodimer) turned out to be 0.081 z-score; in the experiment with p50p50 homodimer, 0.839 z-score; with p52p52 homodimer, 0.425 z-score; in experiment [1], 0.413 z-score; in [2], 0.823 z-score; with RELB subunit;p50 subunit, 0.524 z-score. For the same sequence, the results for the binding signal (with RELB subunit;p52 subunit; in [3]; in experiment [4]) were 0.621 z-score, 0.331 z-score and 0.543 z-score, respectively.
As for AGAAGGGTCCC, the binding signal with RELARELA (p65 homodimer) is -0.591 z-score; in the experiment with p50p50 homodimer, -0.215 z-score; in the experiment with p52p52 homodimer, 0.0384 z-score; in experiment [1], -0.173 z-score; in experiment [2] it was -0.123 z-score; in the experiment with RELB subunit;p50 subunit it was -0.00663 z-score. The binding signal was -0.0866 z-score in the experiment with RELB subunit;p52 subunit, -0.405 z-score in experiment [3] and -0.315 z-score in experiment [4].
Turning to CGAGGAATCCT, the binding signal with RELARELA (p65 homodimer) was -0.235 z-score; in the experiment with p50p50 homodimer it was -1.18 z-score; in the experiment with p52p52 homodimer, -0.504 z-score; in experiment [1] it was -0.879 z-score; in experiment [2] it was -0.8 z-score; with RELB subunit;p50 subunit, -1.08 z-score. Besides, the binding signal in the experiment with RELB subunit;p52 subunit was -0.975 z-score; in experiment [3], -0.824 z-score; in experiment [4] it was -0.613 z-score.
With AGAATCCCCCC, the binding signal came to 1.06 z-score in the experiment with RELARELA (p65 homodimer); 1.63 z-score with p50p50 homodimer; 2.16 z-score with p52p52 homodimer; 2.66 z-score in experiment [1]; 2.29 z-score in experiment [2]; 2.64 z-score in the experiment with RELB subunit;p50 subunit. For the same sequence, the values for the binding signal (with RELB subunit;p52 subunit; in experiment [3]; in experiment [4]) were 2.51 z-score, 1.9 z-score and 2.21 z-score, respectively.
With AAGGGAATCCC, the binding signal was determined as 2.03 z-score with RELARELA (p65 homodimer); 0.857 z-score with p50p50 homodimer; 2.29 z-score with p52p52 homodimer; 1.16 z-score in experiment [1]; 1.75 z-score in experiment [2]; 1.21 z-score with RELB subunit;p50 subunit. Further, the binding signal amounted to 1.57 z-score with RELB subunit;p52 subunit, 1.02 z-score in [3] and 1.92 z-score in experiment [4].
On to AAGTTTCCCCT, for which the binding signal with RELARELA (p65 homodimer) was 1.76 z-score; in the experiment with p50p50 homodimer, 1.73 z-score; with p52p52 homodimer, 2.41 z-score; in experiment [1], 2.47 z-score; in [2] it was 2.06 z-score; in the experiment with RELB subunit;p50 subunit it was 2.72 z-score. For the same sequence, the binding signal with RELB subunit;p52 subunit was 2.65 z-score; in experiment [3], 2.01 z-score; in experiment [4], 1.96 z-score.
AGGTGACTCCT: the binding signal was -0.642 z-score in the experiment with RELARELA (p65 homodimer); -0.518 z-score with p50p50 homodimer; -0.228 z-score with p52p52 homodimer; -0.661 z-score in experiment [1]; -0.704 z-score in experiment [2]; -0.778 z-score with RELB subunit;p50 subunit. The binding signal in the experiment with RELB subunit;p52 subunit was -0.791 z-score; in experiment [3], -0.985 z-score; in experiment [4] it was -0.779 z-score.
Take AAGTGCCTCCC: the binding signal was -0.0547 z-score with RELARELA (p65 homodimer); -1.21 z-score in the experiment with p50p50 homodimer; -0.495 z-score with p52p52 homodimer; -0.501 z-score in experiment [1]; -0.793 z-score in [2]; -0.787 z-score in the experiment with RELB subunit;p50 subunit. The binding signal in the experiment with RELB subunit;p52 subunit is -0.731 z-score; in [3], -1.1 z-score; in experiment [4], -0.788 z-score.
Turning to AAGGGCGTCCT, the binding signal with RELARELA (p65 homodimer) is -1.14 z-score; with p50p50 homodimer it was -1.28 z-score; in the experiment with p52p52 homodimer it was -0.61 z-score; in [1] it was -1.06 z-score; in experiment [2], -0.909 z-score; in the experiment with RELB subunit;p50 subunit, -0.994 z-score. Moreover, the values for the binding signal (with RELB subunit;p52 subunit; in [3]; in [4]) were -0.788 z-score, -1.25 z-score and -0.659 z-score, respectively.
GAGAGTTCCCC: the binding signal with RELARELA (p65 homodimer) was found to be 1.61 z-score; in the experiment with p50p50 homodimer, 1.06 z-score; with p52p52 homodimer, 1.71 z-score; in [1] it was 1.77 z-score; in experiment [2] it was 1.55 z-score; with RELB subunit;p50 subunit it was 1.7 z-score. Moreover, the binding signal with RELB subunit;p52 subunit came out at 1.62 z-score; in experiment [3], 1.21 z-score; in experiment [4], 1.67 z-score.
Regarding AGATAGTTCCC, the binding signal with RELARELA (p65 homodimer) was 0.521 z-score; with p50p50 homodimer, -0.317 z-score; with p52p52 homodimer, -0.177 z-score; in experiment [1], -0.261 z-score; in experiment [2], -0.107 z-score; in the experiment with RELB subunit;p50 subunit it was -0.129 z-score. The binding signal was -0.286 z-score with RELB subunit;p52 subunit, -0.0396 z-score in experiment [3] and -0.0868 z-score in experiment [4].
In the case of CGAAAAATCCT, the binding signal in the experiment with RELARELA (p65 homodimer) was 0.627 z-score; with p50p50 homodimer, -0.702 z-score; with p52p52 homodimer it was -0.361 z-score; in [1], -0.584 z-score; in experiment [2], -0.435 z-score; with RELB subunit;p50 subunit, -0.775 z-score. Besides, the binding signal with RELB subunit;p52 subunit is -0.584 z-score; in experiment [3], -0.32 z-score; in experiment [4] it was -0.29 z-score.
Turning to GAGGGCATCCC, the binding signal with RELARELA (p65 homodimer) is 0.359 z-score; with p50p50 homodimer it was -0.785 z-score; with p52p52 homodimer, -0.256 z-score; in experiment [1] it was -0.318 z-score; in experiment [2] it was -0.398 z-score; in the experiment with RELB subunit;p50 subunit, -0.647 z-score. Besides, the binding signal was -0.505 z-score with RELB subunit;p52 subunit, -0.179 z-score in experiment [3] and -0.277 z-score in experiment [4].
On to AGGTTTTCCCC, for which the binding signal in the experiment with RELARELA (p65 homodimer) came out at 3.11 z-score; in the experiment with p50p50 homodimer, 1.14 z-score; in the experiment with p52p52 homodimer it was 3.16 z-score; in [1], 2.17 z-score; in experiment [2], 2.48 z-score; with RELB subunit;p50 subunit, 2.01 z-score. Also, the results for the binding signal (with RELB subunit;p52 subunit; in experiment [3]; in experiment [4]) were 2.3 z-score, 1.8 z-score and 2.63 z-score, respectively.
Consider CAAAAAGTCCC, for which the binding signal in the experiment with RELARELA (p65 homodimer) was 2.29 z-score; with p50p50 homodimer it was 1.2 z-score; with p52p52 homodimer it was 2.38 z-score; in experiment [1] it was 1.75 z-score; in experiment [2] it was 1.58 z-score; with RELB subunit;p50 subunit, 2.23 z-score. In addition, the binding signal with RELB subunit;p52 subunit came to 1.75 z-score; in experiment [3], 1.53 z-score; in experiment [4] it was 2.25 z-score.
